Screening data (PubChem BioAssay)
This is a sample that favours compounds with a hit; in the whole collection about 0.5% have one here.
TRb-SRC2 inh = disrupts binding of human TR beta to SRC2. P10828. TRbeta-SRC2 peptide binding, fluorescence polarization; receptor liganded with 1 µM T3. Potency, µM (top dose mostly 106 µM), for inactives: at the top dose activity change, negative = inhibition, most hits filed as inhibitors. 0.065% of 280,000 active. AID 1469; active = well fitted inhibition curve with a large enough effect; inconclusive = small, poorly fitted or top-dose-only effect, or effect the other way;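 also: potency is read from the fitted curve at half-maximal effect; plate controls were bound peptide for no effect and peptide without receptor for full effect; nearly all actives have a fitted effect of over 50% in size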
Target sequence (P10828 whole entry, looked up): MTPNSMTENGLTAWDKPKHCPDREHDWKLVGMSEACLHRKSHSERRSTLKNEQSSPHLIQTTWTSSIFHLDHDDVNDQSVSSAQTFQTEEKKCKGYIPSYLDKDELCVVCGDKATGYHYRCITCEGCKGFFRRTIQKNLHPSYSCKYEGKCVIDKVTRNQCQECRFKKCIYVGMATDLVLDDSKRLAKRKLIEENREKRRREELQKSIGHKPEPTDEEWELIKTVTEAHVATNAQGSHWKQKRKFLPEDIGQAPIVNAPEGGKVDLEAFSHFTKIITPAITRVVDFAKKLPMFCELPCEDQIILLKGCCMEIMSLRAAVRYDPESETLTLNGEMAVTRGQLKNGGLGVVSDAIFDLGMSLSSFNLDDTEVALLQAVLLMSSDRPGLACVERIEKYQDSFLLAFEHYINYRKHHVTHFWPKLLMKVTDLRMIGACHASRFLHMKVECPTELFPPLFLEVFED
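Human TRb ligand-binding domain (0.6 uM) is mixed with 20 nM Texas Red SRC2 peptide and 1 uM T3; after compound addition and 5 hr at ambient temperature, polarization is measured and normalized to unbound and bound controls.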
Menin-MLL FL inh = displaces fluorescein MLL peptide from human menin | Fluorescence polarization, fluorescein-MLL peptide displacement from menin | FP activity change, % at 61.4 µM | 290,000 tested, under 10 active; active = well fitted curve in the direction sought with a large enough effect in the polarisation, not every such curve was filed as active; inconclusive = small, poorly fitted or top-dose-only effect, or effect the other way, or a change in a side signal; inactive = no such curve, though single readings can be large or run the other way; the % refers to the polarisation; also: % of control where 0% means no effect
CXXC DNA block = MLL CXXC-DNA interaction inhibition; Q03164; MLL-CXXC / FITC-HOXA9 DNA fluorescence polarization; Potency, µM (highest dose often 115 µM), without a hit: at the highest dose activity change, negative = inhibition, actives largely listed as inhibitors; 0.037% of 290,000 active; active = well fitted inhibition curve with a large enough effect in the polarisation, with a control signal flat, not every such curve was filed as active; inconclusive = small, poorly fitted or top-dose-only effect, or effect the other way, or a change in a side signal; inactive = no such curve, though single readings can be large or run the other way; the % refers to the polarisation; also: potency is read from the fitted curve at half-maximal effect
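Steps: dispense CXXC domain solution (7 uM) → pin compounds or unlabeled HOX-A9 DNA control → 5 min ambient → add FLSN-HOX-A9 solution (50 nM) → spin → 30 min ambient → fluorescence polarization. Tris pH 7.5/NaCl/DTT/BSA buffer.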
RGS12 GoLoco inh = inhibitors of human Gai1-RGS12 GoLoco interaction (red fluorophore); Gai1:RGS12 GoLoco peptide FP, rhodamine, 10 min; Potency, µM (highest dose often 61.6 µM), without a hit: top-dose activity, negative = inhibition, hits mostly inhibitors; AID 880; 0.44% of 230,000 active; active = well fitted inhibition curve with a large enough effect, not every such curve was filed as active; inactive = no such curve, though single readings can be large or run the other way; also: potency is read from the fitted curve at half-maximal effect; % is scaled to controls: 0 for no effect and ±100 for the full control effect; nearly all actives have a fitted effect of over 30% in size
Target sequence (P63096 whole entry, looked up): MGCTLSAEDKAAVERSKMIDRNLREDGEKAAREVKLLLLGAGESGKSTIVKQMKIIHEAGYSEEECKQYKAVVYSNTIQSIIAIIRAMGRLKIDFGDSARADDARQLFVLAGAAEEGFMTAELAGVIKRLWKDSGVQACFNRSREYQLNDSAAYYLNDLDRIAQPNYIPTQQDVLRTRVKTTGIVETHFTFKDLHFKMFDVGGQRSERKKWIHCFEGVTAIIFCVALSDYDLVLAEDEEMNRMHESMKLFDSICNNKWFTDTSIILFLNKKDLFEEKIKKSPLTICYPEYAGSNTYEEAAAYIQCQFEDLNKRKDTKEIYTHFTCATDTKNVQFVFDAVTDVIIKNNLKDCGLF
TexasRed fluor = Texas Red fluorescence interference in TRb-SRC2 counter-screen. TRb/SRC2 Texas Red total fluorescence interference. Potency, µM (highest dose often 106 µM), for inactives: at the top dose fluorescence change, negative = quenching. 0.29% of 280,000 active; active = well fitted curve in either direction with a large enough effect; inconclusive = small, poorly fitted or top-dose-only effect; also: potency is read from the fitted curve at half-maximal effect; % is scaled to controls: 0 for no effect and ±100 for the full control effect
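Flags fluorescent or light-absorbing compounds by total fluorescence, S + 2P, at 555 nm excitation and 632 nm emission. Mixture: 20 nM Texas Red SRC2 peptide, 0.6 uM human TRb LBD, 1 uM T3, 5% DMSO; compound exposure 5 h at ambient temperature.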
Menin MLL FP TR = inhibitors of human menin-MLL interaction, mutant MLL peptide; AID 1768; 0.23% of 270,000 active; Menin + Texas Red MLL mutant peptide, fluorescence polarization; O00255; Potency, µM (series often up to 61.6 µM), for inactives: at the highest dose FP activity change, negative = inhibition, usual class: inhibitors; active = well fitted inhibition curve with a large enough effect in the polarisation, with a control signal flat, not every such curve was filed as active; inconclusive = small, poorly fitted or top-dose-only effect, or effect the other way, or a change in a side signal; inactive = no such curve, though single readings can be large or run the other way; the % refers to the polarisation; also: potency is read from the fitted curve at half-maximal effect; % of control where 0% means no effect
* hit, by the source's call; ! = not confirmed by another sample; [ ] = remark or other dose.

Results for COc1cccc(CNc2ccc3c(c2)nc(C)n3C)c1OC ?
Menin-MLL FL inh: -1; CXXC DNA block: 2%; Menin MLL FP TR: -5%

Results for COc1ccc(/C=N/Nc2cc(C)nc3ccc(OC)cc23)c(OC)c1 ?
Menin-MLL FL inh: -10; CXXC DNA block: inconclusive; Menin MLL FP TR: 13µM*

Results for COc1ccc(NC(=O)c2c(NCc3ccc(C)o3)sc3c2CCC(C)C3)c(OC)c1 (centres undefined) ?
TRb-SRC2 inh: -2%; TexasRed fluor: -6%

How did CCOC(=O)C1CCN(C(=O)c2ccc3c(c2)sc2nc(-c4ccc(OC)cc4)cn23)CC1 do in these assays?
TRb-SRC2 inh: -22%; TexasRed fluor: 316µM*[quencher]

Results for COc1ccccc1/C=N/Nc1cc(C)nc2ccc(C)cc12 ?
Menin-MLL FL inh: 0; CXXC DNA block: -4%; Menin MLL FP TR: -18%

What do the screens show for `CCOc1ccc(-c2cn3c(n2)sc2cc(C(=O)NCCC4=CCCCC4)ccc23)cc1`?
TRb-SRC2 inh: -11%; TexasRed fluor: 2µM*[quencher]

Results for CCn1c(C(=O)N2CCC(C(=O)NCc3ccc(OC)cc3)CC2)cc2sccc21 ?
Menin-MLL FL inh: 0; CXXC DNA block: -1%; Menin MLL FP TR: -2%

What do the screens show for `Cc1ccc(-c2cn3c(n2)sc2cc(C(=O)NCc4cccs4)ccc23)cc1`?
TRb-SRC2 inh: -15%; TexasRed fluor: 3.2µM*[quencher]

What do the screens show for `COCCNC(=O)C1(C(F)(F)F)C/C(=C\Cc2ccccc2)CCCO1` (centres undefined)?
TRb-SRC2 inh: 0%; Menin-MLL FL inh: -8; TexasRed fluor: 0%; Menin MLL FP TR: -16%

What do the screens show for `CN1c2ccccc2N(C)C1(C)c1ccccc1`?
TRb-SRC2 inh: -4%; Menin-MLL FL inh: -2; CXXC DNA block: -1%; RGS12 GoLoco inh: 1.3µM*; TexasRed fluor: -5%; Menin MLL FP TR: 8%

What do the screens show for `CCOCCOCCOCCO`?
TRb-SRC2 inh: -6%[201 µM]; TexasRed fluor: -5%[201 µM]

What do the screens show for `Cc1ccc(NC(=O)C(=O)Nc2ccc(C)cn2)nc1`?
TRb-SRC2 inh: 2%; Menin-MLL FL inh: -9; CXXC DNA block: 1%; RGS12 GoLoco inh: 3%; TexasRed fluor: -3%; Menin MLL FP TR: 11%

What do the screens show for `Cc1ccc2occ(/C=N/NC(N)=S)c(=O)c2c1`?
TRb-SRC2 inh: -13%; Menin-MLL FL inh: 1; CXXC DNA block: 4%; RGS12 GoLoco inh: 5%; TexasRed fluor: 0.35µM*[quencher]; Menin MLL FP TR: -22%

How did O=C(Cn1c(-c2cccs2)cc2cc(Cl)ccc21)N1CCN(c2ccccc2F)CC1 do in these assays?
TRb-SRC2 inh: 0%; TexasRed fluor: -18%

How did CC/C(=C/c1sc2ccc(C)cc2[n+]1CCO)SC do in these assays?
TRb-SRC2 inh: 4%; Menin-MLL FL inh: 10; CXXC DNA block: -4%; RGS12 GoLoco inh: 148%; TexasRed fluor: -2%; Menin MLL FP TR: 5%

What do the screens show for `Cc1ccc2nsnc2c1NS(=O)(=O)c1c(C)ccc2nsnc12`?
TRb-SRC2 inh: -4%; Menin-MLL FL inh: 11; CXXC DNA block: -4%; RGS12 GoLoco inh: -6%; TexasRed fluor: 2%; Menin MLL FP TR: 2%

What do the screens show for `CCOc1cc(CNc2ccc(N(C)C)cc2)cc(Br)c1OCC(=O)NC(C)(C)C`?
TRb-SRC2 inh: 40µM*; Menin-MLL FL inh: -3; CXXC DNA block: 1%; RGS12 GoLoco inh: -14%; TexasRed fluor: 45µM*[fluorescent]; Menin MLL FP TR: inconclusive

What do the screens show for `CCCCOc1ccc(C(=O)NCCS(=O)(=O)N2CCN(c3ccccc3OC)CC2)cc1`?
TRb-SRC2 inh: 3%; TexasRed fluor: -6%

Results for O=C1CCCC(O)=C1N=Nc1c(Cl)cc(Cl)cc1Cl ?
TRb-SRC2 inh: 28µM*; Menin-MLL FL inh: 0; CXXC DNA block: 1%; RGS12 GoLoco inh: -14%; TexasRed fluor: 45µM*[fluorescent]; Menin MLL FP TR: inconclusive

How did CN1C2CCC1CC(OC(=O)C(O)c1ccccc1)C2 (centres undefined) do in these assays?
TRb-SRC2 inh: 3%; Menin-MLL FL inh: 3; CXXC DNA block: 12%; RGS12 GoLoco inh: 28µM*!; TexasRed fluor: 0%; Menin MLL FP TR: 0%

Results for CCCC(=O)Nc1nnc(SCC(=O)Nc2nc(C)cs2)s1 ?
CXXC DNA block: 14%

Results for C=CC(=O)NC(C)(C)CS(=O)(=O)O ?
TRb-SRC2 inh: 3%[201 µM]; TexasRed fluor: -3%[201 µM]

What do the screens show for `COC(=O)C(C)Oc1ccc(Oc2ncc(C(F)(F)F)cc2Cl)cc1` (centres undefined)?
TRb-SRC2 inh: 2%[201 µM]; TexasRed fluor: 0%[201 µM]

What do the screens show for `CC(C)(O)[C@@H]1CCC[N+]2(C)CCCC[C@H]12` (some centres undefined)?
TRb-SRC2 inh: 0%; Menin-MLL FL inh: 1; RGS12 GoLoco inh: -6%; TexasRed fluor: -1%; Menin MLL FP TR: -3%

What do the screens show for `Cc1c2cnn(CC(=O)NCc3ccc(F)cc3)c(=O)c2c(C)n1Cc1ccccc1F`?
TRb-SRC2 inh: -1%; TexasRed fluor: 0%

Results for CC(C)OB(OC(C)C)OC(C)C ?
TRb-SRC2 inh: 3%[201 µM]; TexasRed fluor: -4%[201 µM]

How did Fc1cccc(Cl)c1/C=N\N=C1c2ccccc2-c2ccccc21 do in these assays?
RGS12 GoLoco inh: 4%[14.2 µM]

Results for C[Si]1(C)O[Si](C)(C)O[Si](C)(C)O[Si](C)(C)O[Si](C)(C)O1 ?
TRb-SRC2 inh: -3%[201 µM]; TexasRed fluor: -2%[201 µM]

How did CC(C)CCCC(C)CCCC(C)CCCC(C)C(=O)O (centres undefined) do in these assays?
TRb-SRC2 inh: 4%; Menin-MLL FL inh: -4; TexasRed fluor: -25%; Menin MLL FP TR: 7%

Results for O=C(N/N=C/c1cccc(F)c1)c1cc(-c2ccco2)nc2ccccc12 ?
TRb-SRC2 inh: 27%; Menin-MLL FL inh: 4; CXXC DNA block: -3%; RGS12 GoLoco inh: 18%; TexasRed fluor: 32µM*[quencher]; Menin MLL FP TR: inconclusive

What do the screens show for `CSc1nc(=S)cc(C)[nH]1`?
TRb-SRC2 inh: 4%; Menin-MLL FL inh: -2; CXXC DNA block: 4%; RGS12 GoLoco inh: 5.6µM*; TexasRed fluor: 1%

What do the screens show for `O=C(Cn1c(-c2cccs2)cc2ccccc21)N1CCN(c2ccccc2F)CC1`?
TRb-SRC2 inh: -27%; TexasRed fluor: 100µM*[quencher]

What do the screens show for `Nc1ccc(-c2nc3ccc(N)cc3s2)cc1`?
TRb-SRC2 inh: 5%; Menin-MLL FL inh: 7; CXXC DNA block: -3%; RGS12 GoLoco inh: -3%; TexasRed fluor: -12%

How did COc1cccc(CNc2ccc3c(c2)ncn3C)c1OC do in these assays?
TRb-SRC2 inh: -5%; Menin-MLL FL inh: 6; CXXC DNA block: -6%; TexasRed fluor: 0.0089µM*[quencher]; Menin MLL FP TR: -4%

What do the screens show for `O=C(COC(=O)c1ccccc1NS(=O)(=O)c1cccs1)NC1CCCCC1`?
TRb-SRC2 inh: -18%[53 µM]; Menin-MLL FL inh: -6; CXXC DNA block: -7%; RGS12 GoLoco inh: -11%; TexasRed fluor: 112µM*[quencher]; Menin MLL FP TR: -8%
